In PubChem BioAssay (EPA / NIEHS):
Records with an inconclusive call do not appear. Some structures have more than one record in an assay (separate samples or runs), and their calls can disagree. Activity calls are given as the source filed them. The calls were made as follows, unless noted: active = hit-call score of the fitted dose curve at least 0.9, where 1 is the maximum; inactive = score below 0.9.

Assays:
[1] = target: Nuclear respiratory factor 1 (Homo sapiens) (UniProt Q16656); assay: ATG_NRF1_CIS: Attagene CIS-FACTORIAL HepG2 Assay for human Nuclear Respiratory Factor 1 (NRF1) Orphan Gene (AID 2282987); conditions: HepG2 NRF1 cis-element reporter, Attagene multiplex; actives raise or lower the signal
Method in brief: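 Endogenous NRF1-driven reporter transcription in transfected HepG2 cells after 24 h treatment. Readout: RT-PCR products, 6-FAM labelled and resolved by capillary electrophoresis; changes fitted both directions relative to DMSO.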

[2] = ATG_NFI_CIS: Attagene CIS-FACTORIAL HepG2 Assay for human Nuclear Factor I (NFI) (AID 2282989); conditions: HepG2 cis-regulatory reporter, NFI response element transcription; actives raise or lower the signal
Method in brief: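 Multiplexed cis-reporter system in human HepG2 cells reports native TF activity as reporter mRNA induction 24 h post-dose. Fragments labelled with 6-FAM, HpaI-digested and resolved by capillary electrophoresis; activity fitted both directions versus DMSO.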

[3] = target: Myc proto-oncogene protein (Homo sapiens) (UniProt P01106); assay: ATG_Myc_CIS: Attagene CIS-FACTORIAL HepG2 Assay for human Myelocytomatosis (Myc) Proto-Oncogene Transcription Factor (AID 2282990); conditions: HepG2, Attagene cis-reporter transcription factor activity; actives raise or lower the signal
Method in brief: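 HepG2, transient MRTU transfection (cis promoters, endogenous TFs); 24 h dosing; TriZol RNA → oligo(dT) RT → PCR → 6-FAM primer extension → HpaI cut → CE. Bidirectional fit vs DMSO.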

[4] = ATG_NF_kB_CIS: Attagene CIS-FACTORIAL HepG2 Assay for human Nuclear Factor Kappa B (NF-kB) (AID 2282991); conditions: HepG2 Attagene cis-factorial NF-kB reporter mRNA; actives raise or lower the signal
Method in brief: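 Readout is reporter transcript level, gain or loss versus DMSO, measured 24 h post-dose via RT-PCR, fluorescent labelling and capillary electrophoresis. Human HepG2 liver cells carried transiently transfected CIS reporter constructs reflecting endogenous factors.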

[5] = ATG_NRF2_ARE_CIS: Attagene CIS-FACTORIAL HepG2 Assay for human Nuclear Factor Erythroid 2 Related Factor 2 (NFR2) response to Antioxidant Response Elements (ARE) (AID 2282992); conditions: HepG2 Attagene ARE/NRF2 reporter, transcription factor activity; actives raise or lower the signal
Method in brief: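 Endogenous transcription factor activity read out as reporter transcript levels (RT-PCR plus capillary electrophoresis, fluorescence) in transiently transfected HepG2 cells. Measured at 24 h after dosing; gain or loss of signal fitted versus DMSO.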

[6] = ATG_Oct_MLP_CIS: Attagene CIS-FACTORIAL HepG2 Assay for human Octamer-Binding Transcription Factor (Oct) (AID 2282993); conditions: HepG2 Attagene cis-factorial Oct reporter, mRNA; actives raise or lower the signal
Method in brief: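 After 24 h compound exposure, transfected HepG2 cells were lysed for total RNA; reporter-specific cDNA was PCR-amplified, fluorescently labelled and sized by capillary electrophoresis. Bidirectional curve fitting used DMSO as baseline.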

[7] = BSK_3C_TissueFactor: BioMAP Diversity Plus: 3C Assay for Tissue Factor Biomarker Activity (AID 2282997); conditions: BioMAP 3C HUVEC, tissue factor biomarker readout; actives raise or lower the signal
Method in brief: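 In this endothelial system, HUVEC are treated for 24 h and Tissue Factor is assessed by ELISA, normalised to DMSO.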

[8] = BSK_3C_uPAR: BioMAP Diversity Plus: 3C Assay for Urokinase-type plasminogen activator receptor (uPAR) Biomarker Activity (AID 2282998); conditions: BioMAP 3C HUVEC, uPAR biomarker ELISA; actives raise or lower the signal
Method in brief: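 Values derive from bidirectional curve fitting relative to DMSO, which served as baseline of activity. uPAR was measured by ELISA in human umbilical vein endothelial primary cultures 24 h after compound addition.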

[9] = BSK_3C_VCAM1: BioMAP Diversity Plus: 3C Assay for Vascular cell adhesion molecule 1 (VCAM1) Biomarker Activity (AID 2282999); conditions: BioMAP 3C HUVEC, VCAM1 ELISA, cytokine-stimulated; actives raise or lower the signal
Method in brief: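 Activity fitted in both directions relative to DMSO, with ELISA measurement of the surface marker on primary HUVEC (3C) at 24 h post-treatment; parallel SRB staining (0.1% SRB, TCA-fixed, 560 nm) flagged overt cytotoxicity.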

[10] = BSK_4H_Eotaxin3: BioMAP Diversity Plus: 4H Assay for Eotaxin 3 Biomarker Activity (AID 2283000); conditions: primary human endothelial cells (HUVEC); actives raise or lower the signal;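 as to outcome: CCL26 protein level quantified by ELISA in parallel with SRB cytotoxicity check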
Method in brief: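 ELISA quantitation of CCL26 (Eotaxin-3) protein from chemically dosed human vascular endothelial cells at 24 h; increases and decreases both scored relative to DMSO-treated baseline.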

[11] = read-out: Intercellular Adhesion Molecule 1 (ICAM1), ICAM1 (gene 3383); assay: BSK_3C_ICAM1: BioMAP Diversity Plus: 3C Assay for Intercellular Adhesion Molecule 1 (ICAM1) Biomarker Activity (AID 2283003); conditions: primary human endothelial cells (HUVEC); actives raise or lower the signal
Method in brief: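 Using DMSO as baseline, bidirectional curve fitting was applied to ICAM-1 ELISA signals from HUVEC in the 3C system, measured 24 h after compound addition.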

[12] = target: human Retinoic Acid Receptor beta (RARb), RARB (gene 5915) (UniProt P10826); assay: ATG_RARb_TRANS: Attagene TRANS-FACTORIAL HepG2 Assay for human Retinoic Acid Receptor beta (AID 2283004; active = hit-call score of the fitted dose curve at least 0.9, where 1 is the maximum)
Method in brief: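 Fluorescent capillary-electrophoresis detection of GAL4-UAS reporter mRNA defines the endpoint, with induction over DMSO-treated wells scored as activity. Transiently transfected human hepatoma HepG2 cells expressing exogenous NR–Gal4 proteins are exposed to test chemicals for 24 h.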

[13] = target: Retinoic acid receptor alpha (Homo sapiens) (UniProt P10276); assay: ATG_RARa_TRANS: Attagene TRANS-FACTORIAL HepG2 Assay for human Retinoic Acid Receptor alpha (RARa) (AID 2283005; active = hit-call score of the fitted dose curve at least 0.9, where 1 is the maximum)
Method in brief: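 Reporter transcripts, measured by RT-PCR with fluorescent labeling and capillary electrophoresis after 24 h dosing, reflect activity of an exogenous human RARa–GAL4 fusion in transiently transfected HepG2. Fitted for increase relative to DMSO.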

[14] = BSK_3C_Proliferation: Cell Proliferation Assessment in the BioMAP Diversity Plus: 3C Assay (AID 2283006); conditions: primary human endothelial cells (HUVEC);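 as to AC50: potency may reflect either rise or fall in cell number versus DMSO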
Method in brief: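 Measured here: sulforhodamine B (0.1%) staining of TCA-fixed sub-confluent umbilical vein endothelial cultures 48 h post-dosing, absorbance 560 nm. DMSO served as negative control and baseline; both signal gain and loss were modelled.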

[15] = target: Peroxisome proliferator-activated receptor gamma (Homo sapiens) (UniProt P37231); assay: ATG_PPARg_TRANS: Attagene TRANS-FACTORIAL HepG2 Assay for human Peroxisome Proliferator-activated Receptor-gamma (PPARg) (AID 2283007; active = hit-call score of the fitted dose curve at least 0.9, where 1 is the maximum)
Method in brief: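 After 24 h of chemical exposure, transfected HepG2 cells carrying PPARγ-Gal4 chimera reporter constructs are lysed for RNA. Reporter transcripts are measured by RT-PCR and capillary electrophoresis with fluorescent labelling, and gain of signal is fitted versus DMSO.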

[16] = target: Nuclear receptor subfamily 1 group I member 2 (Homo sapiens) (UniProt O75469); assay: ATG_PXR_TRANS: Attagene TRANS-FACTORIAL HepG2 Assay for human Pregnane X Receptor (PXR) (AID 2283008; active = hit-call score of the fitted dose curve at least 0.9, where 1 is the maximum)
Method in brief: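 Transactivation by exogenous PXR–GAL4 fusion measured as reporter transcript induction after 24 h compound treatment of transfected human HepG2 cells. Read-out via RT-PCR and capillary electrophoresis of labelled fragments, fitted upward relative to DMSO.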

[17] = target: human Retinoic Acid Receptor gamma (RARg), RARG (gene 5916) (UniProt P13631); assay: ATG_RARg_TRANS: Attagene TRANS-FACTORIAL HepG2 Assay for human Retinoic Acid Receptor gamma (RARg) (AID 2283009; active = hit-call score of the fitted dose curve at least 0.9, where 1 is the maximum)
Method in brief: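 Gain-of-signal relative to DMSO is reported from fluorescent capillary electrophoresis of RT-PCR reporter products. These came from HepG2 cells expressing transfected RARg-GAL4 chimeras with UAS reporters, harvested 24 h after dosing.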

[18] = target: human RAR-related Orphan Receptor gamma (RORg), RORC (gene 6097) (UniProt P51449); assay: ATG_RORg_TRANS: Attagene TRANS-FACTORIAL HepG2 Assay for human RAR-related Orphan Receptor gamma (RORg) (AID 2283011; active = hit-call score of the fitted dose curve at least 0.9, where 1 is the maximum)
Method in brief: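 Chimeric RORg-Gal4 transactivation in transfected HepG2; 24 h exposure; RT-PCR/capillary electrophoresis readout of reporter mRNA, DMSO baseline.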

[19] = target: human RAR-related Orphan Receptor beta (RORb), RORB (gene 6096) (UniProt Q92753); assay: ATG_RORb_TRANS: Attagene TRANS-FACTORIAL HepG2 Assay for human RAR-related Orphan Receptor beta (RORb) (AID 2283010; active = hit-call score of the fitted dose curve at least 0.9, where 1 is the maximum)
Method in brief: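 Multiplexed transcription-factor reporter assay: HepG2 cells transiently carrying NR-Gal4/GAL4-UAS constructs, 24 h treatment, mRNA quantified by RT-PCR plus capillary electrophoresis fluorescence; activity scored as induction over DMSO.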

[20] = target: Cellular tumor antigen p53 (Homo sapiens) (UniProt P04637); assay: ATG_p53_CIS: Attagene CIS-FACTORIAL HepG2 Assay for human p53 Transcription Factor (AID 2282994); conditions: HepG2 p53 cis-element reporter, Attagene mRNA; actives raise or lower the signal
Method in brief: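 Endogenous p53 activity read in transiently transfected HepG2 from a cis-element-driven reporter transcript after 24 h exposure. RNA reverse-transcribed, PCR-amplified, fluorescently labelled and sized by capillary electrophoresis; gain or loss fitted against DMSO baseline.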

human Retinoic Acid Receptor beta (RARb), RARB (gene 5915), sequence (P10826 whole entry, looked up, the tested form may be a part): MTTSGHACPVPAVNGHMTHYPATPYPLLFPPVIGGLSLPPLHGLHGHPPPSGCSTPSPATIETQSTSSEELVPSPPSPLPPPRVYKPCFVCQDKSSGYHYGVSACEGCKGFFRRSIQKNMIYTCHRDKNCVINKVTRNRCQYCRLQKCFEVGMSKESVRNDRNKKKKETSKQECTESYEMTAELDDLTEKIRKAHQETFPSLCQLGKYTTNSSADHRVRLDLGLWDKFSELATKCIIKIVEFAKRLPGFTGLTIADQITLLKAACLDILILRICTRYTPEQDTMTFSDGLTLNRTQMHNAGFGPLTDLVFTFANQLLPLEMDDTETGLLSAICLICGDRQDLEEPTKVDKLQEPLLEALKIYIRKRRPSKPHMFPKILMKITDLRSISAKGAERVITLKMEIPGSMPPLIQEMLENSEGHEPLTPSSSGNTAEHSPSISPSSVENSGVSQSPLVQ
Peroxisome proliferator-activated receptor gamma (Homo sapiens), sequence (P37231 whole entry, looked up, the tested form may be a part): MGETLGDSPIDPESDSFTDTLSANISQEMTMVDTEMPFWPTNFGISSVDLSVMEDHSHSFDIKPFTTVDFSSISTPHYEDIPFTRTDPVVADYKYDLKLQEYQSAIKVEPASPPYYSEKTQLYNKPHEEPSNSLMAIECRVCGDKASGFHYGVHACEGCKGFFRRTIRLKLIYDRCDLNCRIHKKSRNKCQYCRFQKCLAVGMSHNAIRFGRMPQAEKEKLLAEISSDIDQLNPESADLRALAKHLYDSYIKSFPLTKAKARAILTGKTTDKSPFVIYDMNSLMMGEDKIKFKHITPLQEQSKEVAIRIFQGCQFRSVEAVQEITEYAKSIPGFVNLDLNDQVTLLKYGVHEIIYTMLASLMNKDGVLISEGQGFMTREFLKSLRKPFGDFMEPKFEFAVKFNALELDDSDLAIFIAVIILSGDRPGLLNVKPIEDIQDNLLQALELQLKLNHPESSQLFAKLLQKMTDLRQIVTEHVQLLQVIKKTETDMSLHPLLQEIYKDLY
human Retinoic Acid Receptor gamma (RARg), RARG (gene 5916), sequence (P13631 whole entry, looked up, the tested form may be a part): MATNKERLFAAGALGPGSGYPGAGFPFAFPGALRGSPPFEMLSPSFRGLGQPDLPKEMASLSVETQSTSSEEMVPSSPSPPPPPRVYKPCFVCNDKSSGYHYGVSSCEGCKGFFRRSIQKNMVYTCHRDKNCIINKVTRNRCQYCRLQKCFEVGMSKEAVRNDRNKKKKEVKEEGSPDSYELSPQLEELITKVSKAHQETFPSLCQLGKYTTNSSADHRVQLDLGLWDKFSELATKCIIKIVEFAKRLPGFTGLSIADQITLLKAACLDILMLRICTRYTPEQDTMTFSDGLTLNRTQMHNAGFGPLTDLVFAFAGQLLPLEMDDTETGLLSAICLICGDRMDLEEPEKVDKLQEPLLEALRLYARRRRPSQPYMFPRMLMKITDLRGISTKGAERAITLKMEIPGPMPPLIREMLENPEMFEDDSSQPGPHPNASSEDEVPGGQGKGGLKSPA
human RAR-related Orphan Receptor beta (RORb), RORB (gene 6096), sequence (Q92753 whole entry, looked up, the tested form may be a part): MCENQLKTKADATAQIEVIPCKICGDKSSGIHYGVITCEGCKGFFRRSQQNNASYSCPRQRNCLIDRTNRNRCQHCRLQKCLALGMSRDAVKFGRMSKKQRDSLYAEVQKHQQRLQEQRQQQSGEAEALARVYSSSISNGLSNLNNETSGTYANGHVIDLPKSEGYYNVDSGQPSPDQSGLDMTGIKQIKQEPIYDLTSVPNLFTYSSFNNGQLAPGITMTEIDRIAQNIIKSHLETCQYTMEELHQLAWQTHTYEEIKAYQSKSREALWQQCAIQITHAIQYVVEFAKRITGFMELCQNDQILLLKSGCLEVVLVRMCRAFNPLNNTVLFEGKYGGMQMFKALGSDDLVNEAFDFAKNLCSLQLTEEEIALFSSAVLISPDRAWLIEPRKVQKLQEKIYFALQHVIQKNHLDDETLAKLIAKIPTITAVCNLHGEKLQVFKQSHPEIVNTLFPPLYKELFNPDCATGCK
Retinoic acid receptor alpha (Homo sapiens), sequence (P10276 whole entry, looked up, the tested form may be a part): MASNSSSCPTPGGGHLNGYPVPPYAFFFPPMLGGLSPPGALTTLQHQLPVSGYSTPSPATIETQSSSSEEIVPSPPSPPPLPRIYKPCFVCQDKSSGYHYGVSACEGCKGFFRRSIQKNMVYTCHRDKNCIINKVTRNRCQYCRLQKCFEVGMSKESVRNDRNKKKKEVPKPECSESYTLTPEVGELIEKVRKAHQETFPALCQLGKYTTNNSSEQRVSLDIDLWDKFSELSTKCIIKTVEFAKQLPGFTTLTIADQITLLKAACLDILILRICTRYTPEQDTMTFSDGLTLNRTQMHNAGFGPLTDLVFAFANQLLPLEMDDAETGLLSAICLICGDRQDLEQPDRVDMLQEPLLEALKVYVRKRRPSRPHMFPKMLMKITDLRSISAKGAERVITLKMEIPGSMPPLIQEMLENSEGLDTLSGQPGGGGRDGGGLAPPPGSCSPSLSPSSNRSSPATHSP
human RAR-related Orphan Receptor gamma (RORg), RORC (gene 6097), sequence (P51449 whole entry, looked up, the tested form may be a part): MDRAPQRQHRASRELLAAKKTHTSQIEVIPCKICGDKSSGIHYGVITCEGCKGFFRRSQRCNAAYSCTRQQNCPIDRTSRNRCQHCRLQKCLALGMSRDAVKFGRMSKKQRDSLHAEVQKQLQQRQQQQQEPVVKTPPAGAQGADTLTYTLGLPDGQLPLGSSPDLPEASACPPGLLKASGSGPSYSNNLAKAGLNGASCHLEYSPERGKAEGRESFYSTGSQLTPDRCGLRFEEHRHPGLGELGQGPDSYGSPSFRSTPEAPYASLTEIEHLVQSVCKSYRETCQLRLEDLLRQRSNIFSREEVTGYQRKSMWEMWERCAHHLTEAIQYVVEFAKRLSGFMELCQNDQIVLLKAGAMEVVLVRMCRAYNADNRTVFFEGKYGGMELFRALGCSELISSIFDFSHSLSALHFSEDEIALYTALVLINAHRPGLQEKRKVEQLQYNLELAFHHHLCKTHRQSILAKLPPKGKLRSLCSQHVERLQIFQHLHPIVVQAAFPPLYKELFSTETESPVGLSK
Myc proto-oncogene protein (Homo sapiens), sequence (P01106 whole entry, looked up): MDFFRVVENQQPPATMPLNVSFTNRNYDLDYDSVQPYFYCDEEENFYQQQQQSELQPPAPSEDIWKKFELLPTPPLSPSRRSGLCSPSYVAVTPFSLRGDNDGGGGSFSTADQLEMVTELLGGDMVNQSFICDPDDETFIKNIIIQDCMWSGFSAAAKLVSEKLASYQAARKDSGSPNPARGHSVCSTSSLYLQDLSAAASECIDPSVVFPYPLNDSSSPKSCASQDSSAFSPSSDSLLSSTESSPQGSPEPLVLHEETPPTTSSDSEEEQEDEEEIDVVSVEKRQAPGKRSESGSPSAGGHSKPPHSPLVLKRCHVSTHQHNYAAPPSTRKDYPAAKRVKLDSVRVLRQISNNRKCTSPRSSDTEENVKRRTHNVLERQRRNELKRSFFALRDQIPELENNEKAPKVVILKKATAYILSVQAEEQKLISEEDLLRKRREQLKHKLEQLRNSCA
Nuclear respiratory factor 1 (Homo sapiens), sequence (Q16656 whole entry, looked up): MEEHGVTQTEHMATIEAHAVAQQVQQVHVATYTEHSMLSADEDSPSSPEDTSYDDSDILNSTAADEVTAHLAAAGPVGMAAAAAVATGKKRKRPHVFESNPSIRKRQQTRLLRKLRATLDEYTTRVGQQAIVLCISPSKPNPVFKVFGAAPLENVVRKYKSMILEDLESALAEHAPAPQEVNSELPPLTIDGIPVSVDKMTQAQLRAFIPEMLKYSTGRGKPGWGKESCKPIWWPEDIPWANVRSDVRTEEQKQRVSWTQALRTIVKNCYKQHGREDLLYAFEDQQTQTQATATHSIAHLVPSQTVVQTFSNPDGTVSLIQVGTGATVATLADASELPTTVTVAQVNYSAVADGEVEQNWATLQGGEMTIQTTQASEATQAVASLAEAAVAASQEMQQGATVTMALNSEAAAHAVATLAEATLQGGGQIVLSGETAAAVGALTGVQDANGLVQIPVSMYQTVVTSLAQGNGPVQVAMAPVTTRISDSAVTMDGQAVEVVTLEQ
Nuclear receptor subfamily 1 group I member 2 (Homo sapiens), sequence (O75469 whole entry, looked up, the tested form may be a part): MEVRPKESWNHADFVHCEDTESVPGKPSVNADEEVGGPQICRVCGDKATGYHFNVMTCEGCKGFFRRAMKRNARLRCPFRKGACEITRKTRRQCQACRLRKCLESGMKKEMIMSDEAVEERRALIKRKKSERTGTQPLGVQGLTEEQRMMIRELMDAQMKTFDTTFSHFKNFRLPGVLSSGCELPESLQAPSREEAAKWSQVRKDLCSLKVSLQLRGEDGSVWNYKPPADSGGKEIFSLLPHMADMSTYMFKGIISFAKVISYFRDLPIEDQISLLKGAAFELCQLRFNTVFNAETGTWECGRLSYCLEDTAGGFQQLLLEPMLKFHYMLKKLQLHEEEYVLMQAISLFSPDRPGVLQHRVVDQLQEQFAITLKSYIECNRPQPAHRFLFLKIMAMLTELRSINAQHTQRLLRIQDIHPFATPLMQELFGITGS
Cellular tumor antigen p53 (Homo sapiens), sequence (P04637 whole entry, looked up): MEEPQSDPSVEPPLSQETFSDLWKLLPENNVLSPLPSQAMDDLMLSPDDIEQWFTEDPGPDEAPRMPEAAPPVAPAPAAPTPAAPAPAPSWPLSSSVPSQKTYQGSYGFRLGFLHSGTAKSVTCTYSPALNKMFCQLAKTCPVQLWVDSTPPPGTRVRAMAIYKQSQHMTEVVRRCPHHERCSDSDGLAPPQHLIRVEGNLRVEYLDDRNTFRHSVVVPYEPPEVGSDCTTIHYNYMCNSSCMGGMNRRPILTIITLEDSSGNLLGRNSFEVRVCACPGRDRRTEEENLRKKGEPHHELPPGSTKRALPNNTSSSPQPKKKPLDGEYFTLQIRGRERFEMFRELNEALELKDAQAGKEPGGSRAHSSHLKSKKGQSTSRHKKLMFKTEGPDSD

CCOC1Oc2ccc(OS(C)(=O)=O)cc2C1(C)C (centres undefined)
outcome [1]: inactive | outcome [2]: inactive | outcome [3]: inactive | outcome [4]: inactive | AC50 [5]: 9.79 µM (active) | AC50 [6]: 23.9 µM (active) | outcome [7]: inactive | outcome [8]: inactive | outcome [9]: inactive | outcome [10]: inactive | outcome [11]: inactive | outcome [12]: inactive | outcome [13]: inactive | outcome [14]: inactive | outcome [15]: inactive | AC50 [16]: 29.6 µM (active) | outcome [17]: inactive | outcome [18]: inactive

CCC(C)(NC(=O)c1cc(Cl)c(C)c(Cl)c1)C(=O)CCl (centres undefined)
outcome [1]: inactive | outcome [2]: inactive | outcome [3]: inactive | outcome [4]: inactive | AC50 [5]: 1.64 µM (active) | outcome [6]: inactive | AC50 [7]: 5.41 µM (active) | AC50 [8]: 14.4 µM (active) | AC50 [9]: 9.51 µM (active) | AC50 [10]: 9.74 µM (active) | AC50 [11]: 26.6 µM (active) | outcome [12]: inactive | AC50 [14]: 5.47 µM (active) | AC50 [15]: 0.878 µM (active) | outcome [16]: inactive | outcome [17]: inactive | outcome [19]: inactive | outcome [18]: inactive

N#Cc1c(Cl)c(Cl)c(Cl)c(C#N)c1Cl
outcome [1]: inactive | outcome [2]: inactive | outcome [3]: inactive | outcome [4]: inactive | AC50 [5]: 0.0739 µM (active) | AC50 [6]: 0.143 µM (active) | AC50 [7]: 1.37 µM (active) | AC50 [8]: 1.8 µM (active) | AC50 [9]: 1.06 µM (active) | AC50 [10]: 1.82 µM (active) | AC50 [11]: 1.77 µM (active) | outcome [12]: inactive | outcome [13]: inactive | AC50 [14]: 0.148 µM (active) | outcome [15]: inactive | AC50 [16]: 0.324 µM (active) | outcome [17]: inactive | outcome [19]: inactive | outcome [18]: inactive

COC(=O)c1ccccc1CS(=O)(=O)NC(=O)Nc1nc(OC)cc(OC)n1
outcome [1]: inactive | outcome [2]: inactive | outcome [3]: inactive | outcome [4]: inactive | AC50 [5]: 24.2 µM (active) | outcome [5]: inactive | outcome [6]: inactive | outcome [7]: inactive | outcome [8]: inactive | outcome [9]: inactive | outcome [10]: inactive | outcome [11]: inactive | outcome [12]: inactive | outcome [13]: inactive | outcome [14]: inactive | outcome [15]: inactive | outcome [16]: inactive | outcome [17]: inactive | outcome [19]: inactive

CCN(CC)C(=O)SCc1ccc(Cl)cc1
outcome [1]: inactive | outcome [2]: inactive | outcome [3]: inactive | outcome [4]: inactive | AC50 [5]: 6.08 µM (active) | AC50 [6]: 25 µM (active) | outcome [7]: inactive | outcome [8]: inactive | outcome [9]: inactive | outcome [10]: inactive | outcome [11]: inactive | outcome [12]: inactive | outcome [14]: inactive | AC50 [15]: 37.1 µM (active) | outcome [16]: inactive | outcome [17]: inactive | outcome [18]: inactive

COP(=S)(OC)Oc1ccc(SC)c(C)c1
outcome [1]: inactive | outcome [2]: inactive | outcome [3]: inactive | outcome [4]: inactive | AC50 [5]: 15.5 µM (active) | outcome [6]: inactive | outcome [20]: inactive | outcome [7]: inactive | outcome [8]: inactive | outcome [9]: inactive | outcome [10]: inactive | outcome [11]: inactive | outcome [12]: inactive | outcome [14]: inactive | AC50 [15]: 33.3 µM (active) | AC50 [16]: 39.3 µM (active) | outcome [17]: inactive | outcome [19]: inactive
